# Measured values reported in the supplement of paper PMC12067926.
# Unmarked numbers belong to inactive results.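 The calls were made as follows: active = growth AUC significantly below the DMSO wells by Dunnett test; inactive = the rest.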
# Test system: Pseudomonas 5 (Pseudomonas baetica)
# Test: relative growth (AUC of 72 h growth curve relative to DMSO control, dAUC) (ratio); higher = more growth (less inhibition), active = hit call of the paper
# Conditions: 20 µM
# Procedure, shortened: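 Growth was followed as A600, read hourly for 72 h on a plate reader after brief shaking. Isolates from Icelandic stream sediments and Silwood Park soil, and whole sediment communities, were first grown to carrying capacity in Luria–Bertani medium and then diluted 1:100 into 96-well plates with each chemical at 20 µM (1% DMSO). Relative growth (dAUC) is the spline-integrated area under the curve scaled to the mean of the DMSO controls, and the values are averages of three biological replicates.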
row,Structure (SMILES),relative growth
1,CCCSP(=O)(OCC)Oc1ccc(Br)cc1Cl (configuration not stated),1.01
2,CC1(C(=O)Nc2ccc(O)c(Cl)c2Cl)CCCCC1,1.02
3,C[N+](C)(C)CCCl,1.02
4,CCc1cnc(C2=NC(C)(C(C)C)C(=O)N2)c(C(=O)O)c1 (configuration not stated),1.01
5,CC[C@H](C)[C@H]1O[C@]2(C=C[C@@H]1C)C[C@@H]1C[C@@H](C/C=C(\C)[C@@H](O[C@H]3C[C@H](OC)[C@@H](O[C@H]4C[C@H](OC)[C@@H](O)[C@H](C)O4)[C@H](C)O3)[C@@H](C)/C=C/C=C3\CO[C@@H]4[C@H](O)C(C)=C[C@@H](C(=O)O1)[C@]34O)O2.CO[C@H]1C[C@H](O[C@H]2[C@H](C)O[C@@H](O[C@@H]3/C(C)=C/C[C@@H]4C[C@@H](C[C@]5(C=C[C@H](C)[C@@H](C(C)C)O5)O4)OC(=O)[C@@H]4C=C(C)[C@@H](O)[C@H]5OC/C(=C\C=C\[C@@H]3C)[C@]54O)C[C@@H]2OC)O[C@@H](C)[C@@H]1O,1.13
6,CCCCC(C#N)(Cn1cncn1)c1ccc(Cl)cc1 (configuration not stated),0.963
7,Clc1ccc(C(c2ccc(Cl)cc2)C(Cl)(Cl)Cl)cc1,1.05
8,CCC(C)(C)C(=O)OC1=C(c2ccc(Cl)cc2Cl)C(=O)OC12CCCCC2,1.02
9,O=C1c2ccccc2C(=O)N1SC(Cl)(Cl)Cl,1.06
10,Cc1nnc(-c2ccccc2)c(=O)n1N,0.987
11,N#Cc1c(Cl)c(Cl)c(Cl)c(C#N)c1Cl,1.01
12,CC(C)N(C)S(=O)(=O)NC(=O)c1cc(-n2c(=O)cc(C(F)(F)F)n(C)c2=O)c(F)cc1Cl,1.06
13,COC(=O)N(C(=O)N1CO[C@@]2(C(=O)OC)Cc3cc(Cl)ccc3C2=N1)c1ccc(OC(F)(F)F)cc1,0.965
14,CN1COCN(Cc2cnc(Cl)s2)/C1=N\[N+](=O)[O-],1.04
15,CCCN(CCC)C(=O)SCc1ccccc1,1.06
16,OC(Cn1cncn1)(c1ccc(F)cc1)c1ccccc1F (configuration not stated),1
17,CC(C1CC1)C(O)(Cn1cncn1)c1ccc(Cl)cc1 (configuration not stated),0.986
18,COC(=O)c1ccccc1S(=O)(=O)NC(=O)Nc1nc(C)nc(OC)n1,0.984
19,CN(C)C(CSS(=O)(=O)O)CSS(=O)(=O)O,1.04

row,Structure (SMILES),relative growth
1,CNC(=O)c1cc(Cl)cc(C)c1NC(=O)c1cc(Br)nn1-c1ncccc1Cl,0.958
2,CO/C=C(/C(=O)OC)c1ccccc1Oc1cc(Oc2ccccc2C#N)ncn1,1.03
3,O=C(NC(=O)c1c(F)cccc1F)Nc1ccc(OC(F)(F)C(F)OC(F)(F)F)c(Cl)c1 (configuration not stated),0.966
4,N#Cc1cc(Br)c(O)c(Br)c1,1.05
5,CCOCN(C(=O)CCl)c1c(C)cccc1CC,0.988
6,CC1(C)[C@H](/C=C(\Cl)C(F)(F)F)[C@@H]1C(=O)OC(C#N)c1cccc(Oc2ccccc2)c1 (some centres not stated),1.08
7,C#CCOc1ccc(CCNC(=O)C(OCC#C)c2ccc(Cl)cc2)cc1OC (configuration not stated),0.985
8,O=[N+]([O-])/N=C1\NCCN1Cc1ccc(Cl)nc1,0.978
9,Fc1ccc(Oc2ccnc3cc(Cl)cc(Cl)c23)cc1,1.01
10,CC(Oc1ccc(Oc2ncc(C(F)(F)F)cc2Cl)cc1)C(=O)O (configuration not stated),1.03
11,O=C(O)CNCP(=O)(O)O,1
12,C[N+]1(C)CCCCC1,1.04
13,Oc1ccc(Cl)cc1Cc1cc(Cl)ccc1O,0.817 (active)
14,CCOP(=S)(OCC)Oc1cc(C)nc(C(C)C)n1,0.98
15,CC(C)N(C(=O)COc1nnc(C(F)(F)F)s1)c1ccc(F)cc1,1.01
16,CCCC1COC(Cn2cncn2)(c2ccc(Cl)cc2Cl)O1 (configuration not stated),0.987
17,Nc1c([N+](=O)[O-])ccc(Oc2ccccc2)c1Cl,1.02
18,COC(=O)N(OC)c1ccccc1COc1ccn(-c2ccc(Cl)cc2)n1,1.02
